{
  "source": "ChEMBL document CHEMBL3988442",
  "about": "“University of Dundee, Small-Polar-MMV Screening Library” (2021)",
  "tested_on": "Leishmania donovani",
  "assay": "Leishmania intramacrophage assay",
  "format": "functional, organism-based",
  "parameters": "scale not given: in the data most compounds retested in dose-response had high values",
  "note": "Out of some 69,000 compounds screened, about 1,000 (1.4%) showed an effect of 50% or more. This is one part of a sample in which strong results are shown more often than they occur.",
  "data": [
    {"smiles": "C[C@H](NC(=O)c1cnc(-c2ccccc2)nc1O)C(N)=O", "values": [
      {"measurement": "Percent Effect", "setting": "30.3 µM, […]", "value": 12.89, "unit": "%"}
    ]},
    {"smiles": "Cc1cnccc1CNCc1ccc(OC23CCCN(CC2)C3)cc1", "note": "(centres undefined)", "values": [
      {"measurement": "Percent Effect", "setting": "30.3 µM, […]", "value": 13.67, "unit": "%"}
    ]},
    {"smiles": "CCN(C(=O)c1ccc(-n2ncc(C#N)c2N)cc1)C1CCCC1", "values": [
      {"measurement": "Percent Effect", "setting": "30 µM, 30.03 µM", "value": 36.15, "unit": "%"}
    ]},
    {"smiles": "CCCOc1ccccc1CCCNc1ncnc2oc(C)nc12", "values": [
      {"measurement": "Percent Effect", "setting": "30.3 µM, […]", "value": 83.62, "unit": "%"}
    ]},
    {"smiles": "COc1ncccc1C(=O)N1CC[C@]2(C[C@@H](Oc3cccnc3)CO2)C1.O=C(O)C(F)(F)F.O=C(O)C(F)(F)F", "values": [
      {"measurement": "Percent Effect", "setting": "30.3 µM, […]", "value": 31.08, "unit": "%"}
    ]},
    {"smiles": "Cn1ccnc1SCCNC1CCN(c2nc3ccccc3s2)CC1", "values": [
      {"measurement": "Percent Effect", "setting": "30.3 µM, […]", "value": 43.39, "unit": "%"}
    ]},
    {"smiles": "Nc1nccnc1C(=O)N(Cc1ccccc1O)CC1CCCO1", "note": "(centres undefined)", "values": [
      {"measurement": "Percent Effect", "setting": "30.3 µM, […]", "value": -0.1848, "unit": "%"}
    ]},
    {"smiles": "CCCOc1cc(C)ccc1NC(=O)NCCNC(=O)C(C)C", "values": [
      {"measurement": "Percent Effect", "setting": "30.3 µM, […]", "value": -16.43, "unit": "%"}
    ]},
    {"smiles": "CN(C)CCN1CC[C@@H]2[C@@H]1CCN2C(=O)c1cccc(Cl)c1", "values": [
      {"measurement": "Percent Effect", "setting": "30.3 µM, […]", "value": 54.02, "unit": "%"}
    ]},
    {"smiles": "CN(CCCNC(=O)C1CCCN(C(N)=O)C1)S(C)(=O)=O", "note": "(centres undefined)", "values": [
      {"measurement": "Percent Effect", "setting": "30.3 µM, […]", "value": 4.871, "unit": "%"}
    ]},
    {"smiles": "CN1CCC(c2nnc3ccc(C(=O)N4CCCCC4)cn23)C1.O=C(O)C(F)(F)F", "note": "(centres undefined)", "values": [
      {"measurement": "Percent Effect", "setting": "30.3 µM, […]", "value": 20.31, "unit": "%"}
    ]},
    {"smiles": "COc1ccc(CC(=O)N2CCC(c3n[nH]c(C4CC4)n3)CC2)cc1", "values": [
      {"measurement": "Percent Effect", "setting": "30.3 µM, […]", "value": 20.62, "unit": "%"}
    ]},
    {"smiles": "CC(C)CN1CCC2(CCN(Cc3nccs3)CC2)C1=O.O=C(O)C(F)(F)F", "values": [
      {"measurement": "Percent Effect", "setting": "30.3 µM, […]", "value": 12.73, "unit": "%"}
    ]},
    {"smiles": "Cc1ncc(C)c(N2CCCC(CO)(Cc3cccc(Cl)c3)C2)n1", "note": "(centres undefined)", "values": [
      {"measurement": "Percent Effect", "setting": "30 µM, 30.03 µM", "value": 20.29, "unit": "%"}
    ]},
    {"smiles": "Cc1ccccc1OCn1ccc(C(=O)NCCN2CCOCC2)n1", "values": [
      {"measurement": "Percent Effect", "setting": "30.3 µM, […]", "value": -13.65, "unit": "%"}
    ]},
    {"smiles": "COC1COC2(CCN(C(=O)c3ccccc3F)CC2)C1", "note": "(centres undefined)", "values": [
      {"measurement": "Percent Effect", "setting": "30.3 µM, […]", "value": 35.35, "unit": "%"}
    ]},
    {"smiles": "COc1ccccc1Cc1cncc(N2CC(C(=O)O)C2)n1.Cl", "values": [
      {"measurement": "Percent Effect", "setting": "30.3 µM, […]", "value": 35.18, "unit": "%"}
    ]},
    {"smiles": "CCN(CC)C(=O)c1ccn(COc2cc(C)cc(C)c2)n1", "values": [
      {"measurement": "Percent Effect", "setting": "30 µM, 30.03 µM", "value": 51.39, "unit": "%"}
    ]},
    {"smiles": "CC(C)Cc1cc(CC2(NCc3ccccc3Cl)COC2)no1", "values": [
      {"measurement": "Percent Effect", "setting": "30.3 µM, […]", "value": 8.785, "unit": "%"}
    ]},
    {"smiles": "COc1ncc(-c2cc(-c3ccn(C)c3)nc(N)c2C#N)cn1", "values": [
      {"measurement": "Percent Effect", "setting": "30.3 µM, […]", "value": 4.864, "unit": "%"}
    ]},
    {"smiles": "COc1cccc(CN2CCCC3(CCN(C(=O)[C@H]4CCCO4)C3)C2)c1", "note": "(some centres undefined)", "values": [
      {"measurement": "Percent Effect", "setting": "30 µM, 30.03 µM", "value": 29.96, "unit": "%"}
    ]},
    {"smiles": "Cc1ccc(S(=O)(=O)N2CCN(CCC#N)CC2)s1", "values": [
      {"measurement": "Percent Effect", "setting": "30.3 µM, […]", "value": 34.19, "unit": "%"}
    ]},
    {"smiles": "COc1cc2nc(NCc3cc(C)on3)nc(N)c2cc1OC", "values": [
      {"measurement": "Percent Effect", "setting": "30.3 µM, […]", "value": -3.382, "unit": "%"}
    ]},
    {"smiles": "COCCNc1nc(C2CCCC2)nc2c1CCNCC2", "values": [
      {"measurement": "Percent Effect", "setting": "30 µM, 30.03 µM", "value": 63.78, "unit": "%"}
    ]},
    {"smiles": "Cc1nccn1Cc1nnc(C2CCN(c3ccncc3F)CC2)n1C", "values": [
      {"measurement": "Percent Effect", "setting": "30.3 µM, […]", "value": 4.988, "unit": "%"}
    ]},
    {"smiles": "O=C(O)C(F)(F)F.O=C([C@H]1COC[C@H]2CN(c3ncc(F)cn3)C[C@H]21)N1CCOCC1", "values": [
      {"measurement": "Percent Effect", "setting": "30.3 µM, […]", "value": 11.96, "unit": "%"}
    ]},
    {"smiles": "CCOc1cc(-c2cc(=O)n3c(n2)CCCCC3)ccc1O", "values": [
      {"measurement": "Percent Effect", "setting": "30.3 µM, […]", "value": -28.99, "unit": "%"}
    ]},
    {"smiles": "Cc1nc(N2C[C@@H](CN3CCCN(C)CC3)[C@@H](CO)C2)c2ccsc2n1", "values": [
      {"measurement": "Percent Effect", "setting": "30.3 µM, […]", "value": -13.66, "unit": "%"}
    ]},
    {"smiles": "Cc1ccc(OCC2CCCN(c3cc(C(N)=O)ccn3)C2)cc1", "note": "(centres undefined)", "values": [
      {"measurement": "Percent Effect", "setting": "30.3 µM, […]", "value": 60.08, "unit": "%"}
    ]},
    {"smiles": "Cn1ccnc1CN1CCC(F)(F)C2(CCN(c3cccnc3)C2)C1.O=C(O)C(F)(F)F.O=C(O)C(F)(F)F", "note": "(centres undefined)", "values": [
      {"measurement": "Percent Effect", "setting": "30.3 µM, […]", "value": 69.63, "unit": "%"}
    ]},
    {"smiles": "O=C(c1csc(-c2ccc(C(F)(F)F)cc2)n1)N1CCCNCC1", "values": [
      {"measurement": "Percent Effect", "setting": "30.3 µM, […]", "value": 53.12, "unit": "%"}
    ]},
    {"smiles": "Cc1nccn1CCN(C)c1nc(-c2ccc(Cl)cc2)nc2c1CNC2", "values": [
      {"measurement": "Percent Effect", "setting": "30.3 µM, […]", "value": 51.4, "unit": "%"}
    ]},
    {"smiles": "CCS(=O)(=O)N1CCOC2(CCCN(c3ccc(C)nn3)C2)C1.O=C(O)C(F)(F)F", "note": "(centres undefined)", "values": [
      {"measurement": "Percent Effect", "setting": "30 µM, 30.03 µM", "value": 11.03, "unit": "%"}
    ]},
    {"smiles": "CC(=O)N1CCC2(CC1)CC(C(C)C)=NO2", "values": [
      {"measurement": "Percent Effect", "setting": "30.3 µM, […]", "value": -2.802, "unit": "%"}
    ]},
    {"smiles": "O=C(C1CCCO1)N1CCC2(CC1)COCCN(Cc1ccncc1)C2.O=C(O)C(F)(F)F.O=C(O)C(F)(F)F", "note": "(centres undefined)", "values": [
      {"measurement": "Percent Effect", "setting": "30.3 µM, […]", "value": 14.9, "unit": "%"}
    ]},
    {"smiles": "Cc1cc(CC(C)Nc2ncnc3cccc(F)c23)[nH]n1", "note": "(centres undefined)", "values": [
      {"measurement": "Percent Effect", "setting": "30.3 µM, […]", "value": 6.483, "unit": "%"}
    ]},
    {"smiles": "N#Cc1ccc(CN2C(=O)c3ccccc3CS2(=O)=O)cc1", "values": [
      {"measurement": "Percent Effect", "setting": "30.3 µM, […]", "value": -16.87, "unit": "%"}
    ]},
    {"smiles": "O=C(CCn1ccc2cc(Br)ccc21)NC[C@@H]1CCCN2CCCC[C@H]12", "values": [
      {"measurement": "Percent Effect", "setting": "30.3 µM, […]", "value": 94.12, "unit": "%"}
    ]},
    {"smiles": "CO[C@H]1CCN(Cc2ccoc2)C[C@@H]1Cc1ccccc1.O=C(O)C(F)(F)F", "values": [
      {"measurement": "Percent Effect", "setting": "30.3 µM, […]", "value": 25.61, "unit": "%"}
    ]},
    {"smiles": "COc1c(C)cnc(CSc2nnc(NC3CC3)s2)c1C", "values": [
      {"measurement": "Percent Effect", "setting": "30.3 µM, […]", "value": 13.54, "unit": "%"}
    ]},
    {"smiles": "O=C(NCC(=O)N1CCCC(c2ccccc2)CC1)c1ccoc1", "note": "(centres undefined)", "values": [
      {"measurement": "Percent Effect", "setting": "30 µM", "value": 24.45, "unit": "%"}
    ]},
    {"smiles": "O=C([C@H]1CCCO1)N1CCc2ncc(CN3CCOCC3)n2CC1", "values": [
      {"measurement": "Percent Effect", "setting": "30.3 µM, […]", "value": 32.4, "unit": "%"}
    ]},
    {"smiles": "Cc1cnn(CC(C)NCc2ccc(OCC(N)=O)cc2)c1", "note": "(centres undefined)", "values": [
      {"measurement": "Percent Effect", "setting": "30 µM", "value": 8.68, "unit": "%"}
    ]},
    {"smiles": "Cc1c(CN2CC[C@@H](N3CCC(O)CC3)[C@H](O)C2)[nH]c2ccc(Cl)cc12", "values": [
      {"measurement": "Percent Effect", "setting": "30.3 µM, […]", "value": 82.7, "unit": "%"}
    ]},
    {"smiles": "Cc1c(CN2CC[C@@H](N3CCC(O)CC3)[C@H](O)C2)[nH]c2ccc(F)cc12", "values": [
      {"measurement": "Percent Effect", "setting": "30.3 µM, […]", "value": 26.65, "unit": "%"}
    ]},
    {"smiles": "Cc1ccc2[nH]c(CN3CC[C@@H](N4CCN(C)CC4)[C@H](O)C3)c(C)c2c1", "values": [
      {"measurement": "Percent Effect", "setting": "30.3 µM, […]", "value": 23.41, "unit": "%"}
    ]},
    {"smiles": "O=C(c1ccc(S(=O)(=O)NCc2ccon2)cc1)N1CCOCC1", "values": [
      {"measurement": "Percent Effect", "setting": "30.3 µM, […]", "value": 0.2735, "unit": "%"}
    ]},
    {"smiles": "Oc1ccc(-c2c(-c3ccccc3)ncn2C2CCNC2)cc1", "note": "(centres undefined)", "values": [
      {"measurement": "Percent Effect", "setting": "30.3 µM, […]", "value": -26.99, "unit": "%"}
    ]},
    {"smiles": "Cc1nc[nH]c1-c1c(-c2ccccc2)ncn1C1CCNC1", "note": "(centres undefined)", "values": [
      {"measurement": "Percent Effect", "setting": "30.3 µM, […]", "value": -1.128, "unit": "%"}
    ]}
  ]
}
